PubChem BioAssay (EPA / NIEHS)
“And” between values parts separate entries of the source, which are not always exact repeats. Equal values may be shown once. Inconclusive results are not listed. Where a structure was tested more than once in an assay, its records may differ in their call. The source made the active and inactive calls. How the source made its calls, unless noted: active means hit-call score of the fitted dose curve at least 0.9, where 1 is the maximum; inactive means score below 0.9.

Key:
[1] = read-out: Interleukin 17F (IL17F), IL17F (gene 112744); assay: BSK_BT_xIL17F: BioMAP Diversity Plus: BT Assay for Interleukin 17F (IL17F) Biomarker Activity (AID 2284243); settings: primary human B cells with PBMC
Method in brief: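 B cell/PBMC co-culture (human primary), 24 h compound exposure; sIL-17F by Luminex xMAP; gain-of-signal fit vs DMSO baseline.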

[2] = read-out: Actin alpha 1 (ACTA1), ACTA1 (gene 58); assay: BSK_MyoF_ACTA1: BioMAP Diversity Plus: MyoF Assay for Actin alpha 1 (ACTA1) Biomarker Activity (AID 2284244); settings: primary human lung fibroblasts
Method in brief: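 Human lung fibroblast (MyoF system) cultures dosed with test chemical; alpha-SMA measured by ELISA 24 h after dosing, normalized to DMSO control. Cytotoxicity tracked in parallel cultures by SRB total-protein staining.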

[3] = read-out: Interleukin 2 (IL2), IL2 (gene 3558); assay: BSK_BT_xIL2: BioMAP Diversity Plus: BT Assay for Interleukin 2 (IL2) Biomarker Activity (AID 2284245); settings: primary human B cells with PBMC
Method in brief: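 Human B cell plus PBMC co-culture, 24 h after chemical dosing; secreted IL-2 quantified by Luminex xMAP multiplex, fitted for signal gain against DMSO baseline.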

[4] = read-out: Basic fibroblast growth factor (bFGF), FGF2 (gene 2247); assay: BSK_MyoF_bFGF: BioMAP Diversity Plus: MyoF Assay for Basic fibroblast growth factor (bFGF) Biomarker Activity (AID 2284246); settings: primary human lung fibroblasts
Method in brief: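 Human lung fibroblast cultures were dosed and measured 24 h later in 96-well format. bFGF biomarker levels quantified by ELISA, with activity fitted in the positive direction against DMSO.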

[5] = read-out: Collagen IV, COL4A1 (gene 1282); assay: BSK_MyoF_CollagenIV: BioMAP Diversity Plus: MyoF Assay for Collagen IV Biomarker Activity (AID 2284247); settings: primary human lung fibroblasts
Method in brief: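 Primary human lung fibroblasts (MyoF system) dosed 24 h; Collagen IV measured by ELISA. Activity fitted in positive direction against DMSO; cytotoxicity tracked by SRB total-protein staining in parallel cultures.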

[6] = CCTE_Mundy_HCI_hNP1_CellTiter: CCTE's Cell Titer-Glo 2 Assay in human neuroprogenitor cells for Viability, Mundy Lab (AID 2284241; active means hit-call score of the fitted dose curve at least 0.9, where 1 is the maximum)
Method in brief: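 Viability read as luminescent ATP content (CellTiter-Glo, 30 min room temperature) twenty-four hours after dosing, relative to DMSO. Cells: WA09-derived hNP1 neuroprogenitors on poly-L-ornithine/laminin, plated 40 to 44 hours before chemical.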

[7] = read-out: Monokine induced gamma interferon (MIG), CXCL9 (gene 4283); assay: BSK_KF3CT_MIG: BioMAP Diversity Plus: KF3CT Assay for Monokine induced gamma interferon (MIG) Biomarker Activity (AID 2284248); settings: primary human keratinocytes with fibroblasts
Method in brief: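 Human keratinocyte plus foreskin fibroblast primary co-culture dosed with test chemical for 24 h; MIG level measured by ELISA and fitted in the positive direction against DMSO as baseline.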

[8] = read-out: Vascular cell adhesion molecule 1 (VCAM1), VCAM1 (gene 7412); assay: BSK_BF4T_VCAM1: BioMAP Diversity Plus: BF4T Assay for Vascular cell adhesion molecule 1 (VCAM1) Biomarker Activity (AID 2284249); settings: primary human bronchial epithelial cells with fibroblasts
Method in brief: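 Human bronchial epithelial cell and dermal fibroblast co-culture exposed 24 h. VCAM-1 measured by ELISA; parallel SRB total-protein staining for cytotoxicity. Fitted in positive direction relative to DMSO.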

[9] = read-out: Collagen I, COL1A1 (gene 1277); assay: BSK_hDFCGF_CollagenI: BioMAP Diversity Plus: hDFCGF Assay for Collagen I Biomarker Activity (AID 2284250); settings: primary human foreskin fibroblasts
Method in brief: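 Primary human foreskin fibroblasts exposed to chemical for 24 h; Collagen I levels measured by ELISA. Cytotoxicity checked by SRB total-protein staining in parallel cultures.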

[10] = CCTE_Mundy_HCI_Cortical_Synap_Neur_Matur_NeuronCount: CCTE's Synaptogenesis and Neurite Maturation Assay in rat cortical cells for Neuron Count, Mundy Lab (AID 2284242; active means hit-call score of the fitted dose curve at least 0.9, where 1 is the maximum)
Method in brief: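 Rat primary cortical cells, AraC added at DIV 5, dosed with media change from DIV 7 to DIV 12. Fixed, Hoechst-stained and immunolabelled for MAP2 and synaptophysin; neuron number counted by high-content imaging, loss fitted versus DMSO.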

Measured: AC50

C#C[C@]1(O)CC[C@H]2[C@@H]3CCc4cc(OC)ccc4[C@H]3CC[C@@]21C
active: [1] 20 µM
inactive: [2] | [3] | [4] | [5]

C=C(C)C(=O)OCC(F)(F)C(F)(F)C(F)(F)F
not listed: [10]
inactive: all other assays above

CC(=O)Nc1ccc(N=Nc2cc(C)ccc2O)cc1
inactive: [1] | [2] | [3] | [4]
active: [5] 10.6 µM

FC(F)(F)C(F)(F)C(F)(F)C(F)(F)CCI
not listed: [10]
inactive: all other assays above

FC(F)(F)C(F)(F)C(F)(F)CI
not listed: [10]
inactive: all other assays above

CO[Si](OC)(c1ccccc1)c1ccccc1
inactive: [1] | [3] | [4] | [5]
active: [2] 30.8 µM

OC[C@@H](O)[C@@H](O)[C@H](O)[C@@H](O)CO
inactive: [10]

C=CC(=O)OCC(F)(F)C(F)(F)C(F)(F)C(F)(F)COC(=O)C=C
active: [1] 4.17 µM and 2.81 µM | [2] 8.86 µM and 9.38 µM | [3] 11.2 µM and 9.62 µM | [4] 18.2 µM and 14.5 µM | [5] 12.4 µM and 14.3 µM | [7] 21.5 µM and 29.6 µM | [8] 7.96 µM and 10.9 µM
inactive: [6] | [9]

CS(C)(=O)=O
inactive: [1] | [2] | [3] | [4] | [5]

CC(CCl)OP(=O)(OC(C)CCl)OC(C)CCl (stereo not drawn)
not listed: [7] | [8] | [9]
inactive: all other assays above

O[Si](c1ccccc1)(c1ccccc1)c1ccccc1
active: [1] 32.6 µM | [2] 20 µM | [3] 31.3 µM
inactive: [4] | [5]

O=C(O)C(F)(F)C(F)(F)C(F)(F)F
not listed: [10]
inactive: all other assays above

C=CC/C=C/C/C=C/C/C=C/C
inactive: [1] | [2] | [3] | [4] | [5]

Oc1ccc(Nc2ccccc2)cc1
active: [1] 27.7 µM | [3] 37.2 µM
inactive: [2] | [4] | [5]

OCC(F)(F)C(F)(F)C(F)(F)F
not listed: [10]
inactive: all other assays above

CCCCCCC(C)OC(=O)CCCCC(=O)OC(C)CCCCCC (stereo not drawn)
inactive: [1] | [2] | [3] | [4] | [5]

CC(C)(C)C(=O)CC(=O)C(F)(F)C(F)(F)C(F)(F)F
not listed: [10]
inactive: all other assays above

CCc1ccc(C(c2ccc(CC)cc2)C(Cl)Cl)cc1
inactive: [5]
active: [1] 29.7 µM | [2] 7.07 µM | [3] 30.3 µM | [4] 28.9 µM

CCCCOCCOCCOC(=O)CCCCC(=O)OCCOCCOCCCC
inactive: [1] | [2] | [3] | [4] | [5]

FC(F)(F)C(F)(F)C(F)(F)C(F)(F)C(F)(F)C(F)(F)C(F)(F)C(F)(F)F
not listed: [10]
inactive: all other assays above

CCN(CC)c1ccc2c(C)cc(=O)oc2c1
inactive: [1] | [2] | [3] | [4] | [5]

O=C(O)C(F)(F)C(F)(F)OC(F)(F)F
not listed: [10]
inactive: all other assays above

FC(F)(F)C(F)(F)C(F)(F)C(F)(F)C(F)(F)C(F)(F)C(F)(F)C(F)(F)CCS
not listed: [10]
inactive: all other assays above

OCC(F)(F)C(F)(F)C(F)(F)C(F)F
not listed: [10]
inactive: all other assays above

FC(F)(F)C(F)(F)C(F)(F)C(F)(F)C(F)(F)C(F)(F)CC1CO1 (stereo not drawn)
not listed: [10]
inactive: all other assays above

CCCCNc1ccccc1
inactive: [1] | [2] | [3] | [4] | [5]

N=C(N)C(F)(F)C(F)(F)C(F)(F)C(F)(F)C(F)(F)C(F)(F)C(F)(F)F
active: [1] 31.7 µM | [3] 45.7 µM | [9] 30 µM
inactive: [6] | [1] | [2] | [3] | [4] | [5] | [7] | [8] | [9]

O=C(O)C(F)(F)C(F)(F)C(F)(F)C(F)(F)C(F)(F)C(F)(F)C(F)(F)C(F)(F)C(F)(F)C(F)(F)C(F)(F)C(F)(F)F
active: [2] 0.786 µM | [7] 20.5 µM
inactive: [1] | [2] | [3] | [4] | [5] | [7] | [8] | [9]

O=P(O)(O)OCCC(F)(F)C(F)(F)C(F)(F)C(F)(F)C(F)(F)C(F)(F)F
not listed: [10]
inactive: all other assays above

Nc1ccc([N+](=O)[O-])cc1O
inactive: [1] | [2] | [3] | [4] | [5]

O=C(CC(=O)C(F)(F)C(F)(F)F)C(F)(F)F
active: [1] 20.8 µM
inactive: [6] | [1] | [2] | [3] | [4] | [5] | [7] | [8] | [9]

CCc1c(Br)c(Br)c(Br)c(Br)c1Br
inactive: [1] | [2] | [3] | [4] | [5]

OCCCC(F)(F)C(F)(F)C(F)(F)C(F)(F)C(F)(F)C(F)(F)C(F)(F)F
active: [1] 17.8 µM and 18.5 µM | [2] 37.7 µM and 44.6 µM | [3] 20.5 µM and 33.2 µM | [4] 50.9 µM and 57.8 µM | [5] 49.5 µM and 48.3 µM | [7] 25.7 µM and 54.8 µM | [8] 38.1 µM and 42.2 µM | [9] 15.8 µM and 7.13 µM
inactive: [6]

CCCCCCCOC(=O)c1ccccc1C(=O)OCCCCCCC
active: [1] 12.2 µM | [3] 17.5 µM
inactive: [2] | [4] | [5]

CCCCCCCCCCCCCCCC[N+](C)(C)Cc1ccccc1
active: [1] 2.96 µM | [2] 1.36 µM | [3] 2.01 µM | [4] 2.02 µM | [5] 3.21 µM

O=C(O)C(F)(F)C(F)(F)C(F)(F)C(F)(F)C(F)(F)C(F)(F)C(F)(F)C(F)(F)Cl
inactive: [6] | [1] | [3] | [4] | [5] | [8] | [9]
active: [2] 50.7 µM and 43.8 µM | [5] 7.89 µM | [7] 45.7 µM and 54.2 µM | [8] 7.26 µM

O=C(Cl)C(F)(F)C(F)(F)C(F)(F)C(F)(F)C(F)(F)C(F)(F)C(F)(F)C(F)(F)F
active: [2] 23.6 µM and 43.7 µM and 30 µM | [5] 18.7 µM and 20.4 µM and 21.3 µM | [8] 38.9 µM and 47.4 µM and 45.5 µM
not listed: [6] | [10]
inactive: all other assays above

FC(F)(F)C(F)(F)C(F)(F)N(C(F)(F)C(F)(F)C(F)(F)F)C(F)(F)C(F)(F)C(F)(F)F
not listed: [6] | [10]
inactive: all other assays above

FC1CC(F)(F)C(F)(F)C1(F)F (stereo not drawn)
not listed: [6] | [10]
inactive: all other assays above

O=C(O)C(F)(F)C(F)(F)C(F)F
not listed: [6] | [10]
inactive: all other assays above

FC(F)(F)C(F)(F)C(F)(F)C(F)(F)C(F)(F)CCI
not listed: [6] | [10]
inactive: all other assays above

O=S(=O)(OCC(F)F)C(F)(F)F
not listed: [6] | [10]
inactive: all other assays above

CCO[Si](CCC(F)(F)C(F)(F)C(F)(F)C(F)(F)C(F)(F)C(F)(F)F)(OCC)OCC
not listed: [6] | [10]
inactive: all other assays above
